Values without a mark were called inactive. Calls of active or inactive are those of the source. Rule as the data show it: active = fold change permeability below about 0.7 or above about 1.3; inactive = in between.

The experiment is described as follows: modulators of brain endothelial barrier permeability, primary screen, cell-based, FITC-avidin fluorescence, HTS (AID 1963498). Also: test concentration not given here. The conditions noted are these: actives lie on both sides.
For the molecule `CCN(CC)Cc1ccc(C(=O)N(CCc2ccccc2OC)[C@@H]2CCNC2)cc1`, the fold change permeability was 0.9.

As for `c1ccc(-c2cnn3cc(-c4ccc(OCCN5CCOCC5)cc4)cnc23)cc1`, the fold change permeability is 1.2.

For `CCCNC(=O)Nc1ccc(Oc2ncnc3cc(OC)c(OC)cc23)cc1Cl`, the fold change permeability is 1.1.

Take `Cc1[nH]c(=O)c(C#N)cc1-c1ccc2nccn2c1`: the fold change permeability was 0.8.

Consider `CCCCn1c(-c2ccccc2)nc(-c2ccccc2)c1CN(Cc1ccc2c(c1)OCO2)Cc1ccc2c(c1)OCO2`, for which the fold change permeability was 1.3 (active).

As to `COc1ccc(/C=C/C(=O)Nc2ccc(C(F)(F)F)cc2)cc1OC`, the fold change permeability was 1.6 (active).

As to `O=C1NCC2(CCN(CCc3ccccc3)CC2)O1`, the fold change permeability was 1.

Regarding `CC(C)c1cccc(C(C)C)c1N1C(=O)c2ccc(O)cc2C1=O`, the fold change permeability is 1.6 (active).

Consider `Nc1nc(-c2ccccc2)c(Br)c(=O)[nH]1`, for which the fold change permeability is 1.7 (active).

For `Nc1nc2c(c(=O)[nH]1)C[C@@H](CCc1ccc(C(=O)N[C@@H](CCC(=O)O)C(=O)O)cc1)CN2`, the fold change permeability was 0.9.

Turning to `Brc1c(Br)c(Br)c2[nH]cnc2c1Br`, the fold change permeability was 1.2.

As for `COc1ccc(CCN(C)CCCC(C#N)(c2cc(OC)c(OC)c(OC)c2)C(C)C)cc1OC` (centres undefined), the fold change permeability was 0.9.

In the case of `CC(Nc1nc(N2CCNCC2)nc2ccccc12)c1ccccc1` (centres undefined), the fold change permeability is 2.4 (active).

Take `O=C(O)c1ccc(-c2c[nH]c3ncc(-c4ccccc4)cc23)cc1C1CCCC1`: the fold change permeability is 1.4 (active).

Take `C[N+](C)(C)CCOC(N)=O`: the fold change permeability is 0.9.

Consider `CCOC(=O)[C@@H](N)Cc1ccc(O)c(O)c1`, for which the fold change permeability is 0.9.

For the molecule `Nc1nc(Nc2ccccc2)nc2c1ncn2[C@@H]1O[C@H](CO)[C@@H](O)[C@H]1O`, the fold change permeability is 0.8.

Take `Cc1cccc(C2CN(C)CCc3c2cc(O)c(O)c3Cl)c1` (centres undefined): the fold change permeability is 0.7 (active).

`CNC(=O)c1c(F)cccc1Nc1nc(Nc2cc3c(cc2OC)CCN3C(=O)CN(C)C)nc2[nH]ccc12`: the fold change permeability was 1.6 (active).

With `CCC(=O)Nc1cccc(Oc2nc(Nc3ccc(N4CCN(C)CC4)cc3OC)ncc2Cl)c1`, the fold change permeability is 1.2.

Regarding `Oc1cc(O)cc(/C=C/c2ccc(O)c(O)c2)c1`, the fold change permeability was 0.7 (active).

As to `CCCCCCCCCC(=O)N[C@H](CN1CCOCC1)[C@H](O)c1ccccc1`, the fold change permeability is 0.9.

Turning to `CCC(=O)c1ccc2c(c1)N(CCCN(C)C)c1ccccc1S2`, the fold change permeability was 1.1.

On to `Nc1ncnc2c1ncn2C1CCCO1` (centres undefined), for which the fold change permeability is 1.

With `O=C1S/C(=C\c2ccc(OCc3ccc(B(O)O)cc3)cc2)C(=O)N1Cc1ccc(F)cc1`, the fold change permeability is 1.2.

`CNS(=O)(=O)CCc1ccc2[nH]cc(C3CCN(C)CC3)c2c1`: the fold change permeability was 1.

In the case of `COc1cc2c(cc1O)CC[C@@H]1[C@@H]2CC[C@]2(C)[C@@H](O)CC[C@@H]12`, the fold change permeability was 1.3 (active).

Take `CN1Cc2sccc2C(c2ccc(O)c(O)c2)C1` (centres undefined): the fold change permeability was 1.

On to `O=C(O)CP(=O)(O)O`, for which the fold change permeability was 1.

As to `CN[C@H](CC(C)C)C(=O)N[C@H]1C(=O)N[C@@H](CC(N)=O)C(=O)N[C@H]2C(=O)N[C@H]3C(=O)N[C@H](C(=O)N[C@H](C(=O)O)c4cc(O)cc(O)c4-c4cc3ccc4O)[C@H](O)c3ccc(c(Cl)c3)Oc3cc2cc(c3O[C@@H]2O[C@H](CO)[C@@H](O)[C@H](O)[C@H]2O[C@H]2C[C@](C)(N)[C@H](O)[C@H](C)O2)Oc2ccc(cc2Cl)[C@H]1O`, the fold change permeability was 1.6 (active).

Take `CC1CNCCN1S(=O)(=O)c1cccc2cnccc12` (centres undefined): the fold change permeability was 1.1.

For the molecule `Nc1nc2c(cnn2CCc2ccccc2)c2nc(-c3ccco3)nn12`, the fold change permeability was 0.7 (active).

As to `O=C(c1cccc(-c2ccc(-c3cn(C(=O)N4CCCCC4c4ccccc4)nn3)cc2)c1)N1CCCCC1` (centres undefined), the fold change permeability is 1.1.

In the case of `NC(N)=NC(N)=Nc1cccc(Cl)c1`, the fold change permeability is 1.2.

Turning to `NCCCNCCCCNCCCN`, the fold change permeability was 1.6 (active).

For the molecule `NS(=O)(=O)c1cccc2c1c([N+](=O)[O-])cc1nc(O)c(O)nc12`, the fold change permeability is 0.9.

Turning to `OC[C@H]1NC[C@@H](O)[C@@H]1O`, the fold change permeability is 1.

In the case of `O=C(COc1ccc(Cl)cc1)NC1CCC(NC(=O)COc2ccc(Cl)cc2)CC1` (centres undefined), the fold change permeability was 0.9.

In the case of `CCOc1cc(C(=O)Nc2ccc(Cl)c(-c3nc4ccccc4[nH]3)c2)cc(OCC)c1OCC`, the fold change permeability is 1.7 (active).
